From PubChem BioAssay
ELG1 genotoxic: qHTS screen for small molecules that induce genotoxicity in human embryonic kidney (HEK293T) cells expressing luciferase-tagged ELG1 | HEK293T ELG1-luciferase reporter, luminescence, 16 h | Potency, µM (highest dose often 46 µM), usual class: activators | 1.3% of 330,000 active; further: nearly all actives have a fitted effect of over 60% in size
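Cells (2,000/well) expressing the ELG1-luciferase fusion are dosed by pin tool and kept 16 hr at 37 °C, 5% CO2. Signal comes from ONE-Glo luciferase reagent after 30 min at room temperature.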
Rab9 prom act: qHTS Assay for Rab9 Promoter Activators. AID 485297, 2010. 2.8% of 320,000 active. Potency, µM (top dose mostly 9.22 µM), hits mostly activators. Huh7 Rab9 promoter-luciferase reporter, luminescence, 24 h; further: nearly all actives have a fitted effect of over 60% in size
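Promoter activation is measured as luciferase luminescence in Huh7 cells stably transfected with a Rab9 promoter–luciferase construct, following 24 h compound exposure at 37 °C and 10 min reagent incubation at ambient temperature.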
uPA generation: qHTS for Inhibitors of Cell Surface uPA Generation; cell surface uPA generation assay, qHTS; 0.31% of 330,000 active; Potency, µM (doses to about 38.3 µM), hits mostly inhibitors; active means well fitted inhibition curve with a large enough effect; inconclusive means small, poorly fitted or top-dose-only effect; inactive means no such curve, though single readings can be large or run the other way; tested in mouse RAW 264.7 cells; further: nearly all actives have a fitted effect of over 55% in size
NPC1 prom act: qHTS Assay for NPC1 Promoter Activators | Huh7 NPC1 promoter luciferase reporter, 24 h | Potency, µM (series often up to 9.22 µM), usual class: activators | 2.4% of 320,000 active; further: nearly all actives have a fitted effect of over 60% in size
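Stable NPC1-promoter luciferase Huh7 line; cpd (DMSO) 24 h, 37 °C, 5% CO2; Amplite luciferase reagent 10 min RT; luminescence readout. qHTS format.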
SMN2 splice enh: qHTS Assay for Enhancers of SMN2 Splice Variant Expression; HEK293 SMN2-luciferase splicing reporter, luminescence, 30-36 h; Potency, µM (doses to about 46.1 µM), actives largely listed as activators; 2.8% of 210,000 active; AID 1458, 2008; further: nearly all actives have a fitted effect of over 55% in size
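qHTS luciferase splicing reporter: luminescence rises when SMN2 exon 7 is included in transfected HEK293 cells. Compound exposure lasted 30-36 h at 37C, with 4.5 mM final sodium butyrate as control, followed by a ONE-Glo read.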
FLuc modulator: qHTS profiling assay for firefly luciferase inhibitor/activator using purifed enzyme and Km concentrations of substrates (counterscreen for miR-21 project); Luciferin 4-monooxygenase (Photinus pyralis), P08659; purified FLuc, Km substrates, luminescence inhibition; Potency, µM (titrated, usually from 57.5 µM), actives largely listed as inhibitors; 6.9% of 360,000 active; AID 588342, 2011; further: nearly all actives have a fitted effect of over 55% in size
Target sequence (P08659 whole entry, looked up): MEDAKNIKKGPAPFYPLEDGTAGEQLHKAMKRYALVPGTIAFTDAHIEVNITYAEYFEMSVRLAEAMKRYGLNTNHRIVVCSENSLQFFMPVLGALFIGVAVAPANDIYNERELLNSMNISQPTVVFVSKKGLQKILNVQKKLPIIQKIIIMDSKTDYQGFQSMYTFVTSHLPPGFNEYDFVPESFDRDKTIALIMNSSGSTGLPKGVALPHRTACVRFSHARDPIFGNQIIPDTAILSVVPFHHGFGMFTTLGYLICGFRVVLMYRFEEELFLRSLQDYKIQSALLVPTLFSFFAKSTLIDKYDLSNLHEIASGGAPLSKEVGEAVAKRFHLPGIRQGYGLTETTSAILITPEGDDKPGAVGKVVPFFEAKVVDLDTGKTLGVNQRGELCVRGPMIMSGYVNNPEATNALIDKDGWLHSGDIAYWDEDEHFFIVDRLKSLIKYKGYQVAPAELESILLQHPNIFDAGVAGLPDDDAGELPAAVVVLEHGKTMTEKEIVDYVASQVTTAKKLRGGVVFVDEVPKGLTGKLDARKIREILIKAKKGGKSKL
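Biochemical qHTS of compounds, final roughly 60 µM downward over six points, against 10 nM purified firefly luciferase using Km concentrations of substrates (10 uM D-luciferin, 10 uM ATP) in Tris acetate pH 7.5 buffer; luminescence output.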
Numbers stand for hits; - = inactive; ? = inconclusive; . = not tested or not shown; [ ] = dose if it differs, or a comment. Only some compounds are listed: those with a hit (about 7.3% of all), similar ones and a draw of the others. Unless noted, the call rests on the fitted dose curve; in most records, active means well fitted curve in the direction sought with a large enough effect; inconclusive means small, poorly fitted or top-dose-only effect, or another doubt; inactive means no such curve, though single readings can be large; an effect the other way counts as inactive or inconclusive.

SMILES	ELG1 genotoxic	Rab9 prom act	uPA generation	NPC1 prom act	SMN2 splice enh	FLuc modulator
COc1ccc(CCNc2ncnc3c2cnn3-c2cccc(Cl)c2)cc1	.	.	.	.	.	-
Cc1c(Nc2ncccc2C(=O)O)cccc1C(F)(F)F	?	-	-	-	-	19µM
CCN1CCN(Cc2c(O)ccc3c(C)c(-c4ccccc4)c(=O)oc23)CC1	.	.	.	.	.	-
CCOc1ccc(N(CC)S(=O)(=O)N2CCCC(C(=O)Nc3ccc(OC)c(Cl)c3)C2)cc1 (stereo not drawn)	.	.	.	.	.	-
Cc1sc(C2C(C#N)=C(N)N(c3ccc(Cl)cc3)C3=C2C(=O)CCC3)cc1CN1CCOCC1 (stereo not drawn)	.	.	.	.	.	-
Cc1cc2c(sc3ccccc32)c(C)n1	-	-	-	-	.	-
O=c1oc(-c2ccc(Br)cc2)nc2ccccc12	?	3.2µM	-	2.2µM	.	?
Oc1ccc(N=Nc2ccccc2)o1	-	-	6.31µM	-	.	-
O=C(/C=C/c1ccco1)Nc1ccc(Cl)c(S(=O)(=O)N2CCOCC2)c1	-	-	?	-	.	19µM
COc1ccc(C2=Nn3c(nnc3-c3cc(C)[nH]n3)SC2)cc1	21µM	-	-	-	.	-
CCOc1ccc(/C=N/N(C)c2ccccc2)cc1OC	4.61µM	3.16µM	-	?	25.1µM	4.78µM
COc1ccc(/C=C/C(=O)O/N=C(\N)c2ccccn2)cc1OC	?	.	-	.	.	.
COc1cc(C(=O)Nc2nc(-c3ccc(C)cc3)cs2)ccc1OCC(=O)N1CCOCC1	-	-	-	-	-	?
CCCOc1ccc(-c2csc(N)n2)cc1[N+](=O)[O-]	?	2.82µM	-	?	11.2µM	10.7µM
COc1ccc(NC(=O)Cn2cnc3ccc(S(=O)(=O)N4CCC(C)CC4)cc3c2=O)c(OC)c1	.	.	.	.	-	-
CCOC(=O)C1CCCN(C(=O)c2ccc3c(c2)N(Cc2cccc(Cl)c2)C(=O)c2ccccc2S3(=O)=O)C1 (stereo not drawn)	.	.	.	.	.	-
c1ccc(CNc2ncnc3c2cnn3Cc2ccccc2)cc1	-	-	?	-	11µM	-
Cc1cc(-c2nnco2)c(C)n1-c1ccc(F)cc1	-	-	-	-	-	17µM
Cn1nc(-c2ccccc2)c(C(=O)Nc2ccc(Cl)cc2)c1Cl	-	-	-	-	-	-
CC(=O)Nc1nc(C2COc3ccccc3O2)cs1 (stereo not drawn)	0.651µM	0.562µM	-	1.26µM	3.98µM	4.78µM
O=C(CCc1ccccc1)Nc1ccccc1F	?	2.8µM	-	?	16µM	12µM
CCOC(=O)c1cnc(-c2ccccc2)nc1N(C)C	11µM	-	-	-	4.5µM	15µM
COC(=O)c1c(NC(=O)c2ccoc2C)sc(C)c1C	-	-	-	-	.	-
O=C(NC(=S)Nc1cc(-c2nc3ccccc3[nH]2)ccc1Cl)c1ccc2c(c1)OCO2	-	-	-	-	-	6.75µM
COc1cccc(N2CCN(Cc3cc(=O)oc4cc(C)ccc34)CC2)c1	.	.	.	.	-	-
SMILES	ELG1 genotoxic	Rab9 prom act	uPA generation	NPC1 prom act	SMN2 splice enh	FLuc modulator
O=C(COc1ccc2ccccc2c1Br)N1CCCCC1	18.3µM	?	-	-	.	15.1µM
Cc1ccc2scc(N3CCC(C)CC3)c(=O)c2c1	.	.	.	.	.	1.2µM
O=S(=O)(Nc1cccc(-c2ccc(N3CCCCCC3)nn2)c1)c1ccccc1	.	.	.	.	.	7.6µM
O=C(NCC(c1cccnc1)N1CCOCC1)C(=O)Nc1cccc(Cl)c1 (stereo not drawn)	.	.	.	.	.	-
Cc1c(Br)c(C(=O)N2CCc3ccccc32)nn1C	?	?	-	-	?	21µM
CCc1ccc2[nH]c(C(=O)Nc3ccc(F)cc3Br)cc2c1	-	-	-	-	.	-
O=[N+]([O-])c1cccc(S(=O)(=O)Nc2cccc(-c3ccc(N4CCCC4)nn3)c2)c1	?	-	-	-	.	9.53µM
c1ccc(-c2cc(N3CCCCC3)ncn2)cc1	15µM	2.8µM	-	?	10µM	11µM
CCOc1ccc2nc(NC(=O)CSc3nc(-c4ccccc4)c(C#N)c(=O)[nH]3)sc2c1	-	-	-	-	.	17µM
COc1cc(N2CCCC2)c(OC)cc1/C=C(/C#N)c1ccc(F)cc1	-	-	-	-	-	-
O=C(CNc1ccc2ccccc2c1)N/N=C/c1ccc(C(=O)O)cc1	-	-	-	-	-	27µM
Cc1cccc(NC(=O)CSc2nc3ccccc3o2)c1	1.5µM	0.89µM	-	1.4µM	?	?
COc1ccc(NC(=O)c2cnc(SCC(=O)Nc3nc4ccc(C)cc4s3)n(C)c2=O)cc1	.	.	.	.	.	-
COc1ccc(N=Cc2c(O)c3ccccc3n2C(C)=O)cc1	-	?	-	?	.	1.07µM
Cc1ccn2c(Nc3ccccc3)c(-c3c[nH]c4ccccc34)nc2c1	.	.	.	.	11.2µM	-
O=C1NC(=O)/C(=C/c2ccc(-c3ccc(F)cc3O)o2)S1	.	-	.	-	.	.
CC(=O)Nc1ccc(NC(=O)C(C)OC(=O)/C(C#N)=C/c2ccc(N(C)C)cc2)cc1 (stereo not drawn)	18µM	?	-	-	.	9.5µM
Cc1ccc(S(=O)(=O)NCCc2sc3nc(-c4ccccc4)nn3c2C)cc1C	.	.	.	.	.	-
Cc1cc(Br)ccc1NC(=O)c1coc(=O)c2ccccc12	.	.	.	.	-	-
CCc1ccc(OCc2ccc(C(=O)NCc3ccccn3)o2)cc1	?	?	-	?	5µM	?
Cc1cc(C(=O)NC2=NCCS2)c2ccccc2n1	-	-	-	-	-	-
COc1ccccc1-n1cnc2sc(-c3ccccc3)cc2c1=O	-	2.8µM	-	?	-	11µM
COCC(=O)N1CCC2(CC1)CCN(c1ccncc1)CC2	.	.	.	.	-	.
O=C(O)CN1C(=O)/C(=C/C=C/c2ccccc2)SC1=S	-	-	?	?	-	2.69µM
CC(C)(C)OC(=O)N/N=C\C=C\c1ccc2c(c1)OCO2	?	1.6µM	-	4µM	-[1.84 µM]	7.6µM
